# Shiga toxin inh: inhibitors of Shiga toxin in Vero cells; Vero cells, Shiga toxin protein synthesis inhibition reporter; inhibition, % at 38.7 µM; 290,000 compounds, 9.2% hits; AID 2315; in the data active means inhibition mostly above about 28%, no sharp cut-off; inactive means mostly below about 43%; further: 0% is about no effect
# Sm TGR inh: inhibitors of Schistosoma mansoni thioredoxin glutathione reductase; Potency, µM (series often up to 114 µM), for inactives: top-dose activity change, negative = inhibition, actives largely listed as inhibitors; 360,000 compounds, 3% hits; Q962Y6; AID 485364; purified TGR, DTNB reduction, TNB absorbance 405 nm; active means well fitted inhibition curve with a large enough effect; inconclusive means small, poorly fitted or top-dose-only effect; inactive means no such curve, though single readings can be large or run the other way; further: potency means the concentration at half of the fitted maximal effect; on the % scale 0 is the no-effect control and ±100 the full control effect; nearly all actives have a fitted effect of over 60% in size
#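 First, TGR (20 nM dispensed) and NADPH were mixed with compound. Second, a 15 min room-temperature incubation followed. Third, further NADPH and then DTNB were added to start the reaction. Finally, TNB absorbance was monitored kinetically.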
# Cycloheximide cs: counter-screen for Shiga toxin inhibitors: cycloheximide protein synthesis inhibition; cell reporter, cycloheximide protein synthesis inhibition counterscreen; max response, %; 300,000 compounds, 12% hits; in the data active means max response mostly above about 13%, no sharp cut-off; inactive means mostly below about 14%; further: read at 38.3 µM for the half of the compounds with a filed dose; 0% is about no effect
# FMDV inh: foot and mouth disease virus antiviral activity | FMDV antiviral cell-based qHTS | Potency, µM (titrated, usually from 57.9 µM), without a hit: at the highest dose activity change, negative = inhibition, usual class: inhibitors | 410,000 compounds, 1.2% hits | AID 1159524; calls by dose curve; tested in HEK293T cells; further: read-out not given here; potency means the concentration at half of the fitted maximal effect; on the % scale 0 is the no-effect control and ±100 the full control effect; nearly all actives have a fitted effect of over 45% in size
# Numbers without * were called inactive; ? = inconclusive; . = no result given; [ ] = dose if it differs, or a comment. Compounds with a hit are over-represented: about 12% of the library has one in this group of screens.
SMILES,Shiga toxin inh,Sm TGR inh,Cycloheximide cs,FMDV inh
O=C1c2ccccc2C(=O)c2cc(NC(=O)C3CC3)ccc21,32.5*,-31.5%,20.0*,21.2%
CCC(=O)Nc1cccc(NC(=S)NC(=O)c2cc3ccccc3o2)c1,71.5*,-1.6%,35.4*,5.3%
COc1ccccc1-c1cc(Nc2ccn[nH]2)ncn1,.,.,.,-18.9%
O=C(CNC(=S)NC(=O)c1ccccc1Br)c1ccccc1,18.5,6.7%,14.8,1.4%
N/C(Cc1ccc([N+](=O)[O-])cc1)=N\OC(=O)c1ccc2ccccc2c1,130.9*,-4.3%,44.6*,0.0%
Cc1nc2ccc(OC(=O)c3ccccc3)cc2s1,18.9,-33.6%,13.5*,54.5%
COc1cc(NC(=O)C(C)C)ccc1NC(=O)c1ccco1,63.3,0.0%,58.3*,.
COc1ccc(CC(=O)Nc2ccc3c(c2)CCC3)cc1OC,3.7,-23.2%,12.3,?
COC(=O)c1ccc(-c2noc(CN(C)CCC3CCCCO3)n2)cc1 (stereo not given),31.3,0.1µM*,16.1*,-15.2%
CCN(C(=O)c1cc2c(Cl)nc3ccccc3c2s1)c1cccc(Cl)c1,.,-2.4%,.,-26.3%
Oc1ccc(/C=N/N2CCOCC2)c(O)c1O,-5.2,14.3%,12.8,-5.4%
COc1ccc(C(=O)Nc2ccccc2C(=O)NCCN2CCOCC2)cc1,35.8,?,13.3,.
CCS(=O)(=O)N1CCc2cc(C(=O)Nc3cc([N+](=O)[O-])ccc3C)ccc21,.,-11.0%,.,?
O=C(Nc1ccc2c(c1)C(=O)OC2)c1ccc(C(F)(F)F)cc1,12.3,-2.2%,-7.7,0.8%
CCCSCCCNC(=O)C1CCN(c2nn3cc(-c4ccc(F)cc4)nc3s2)CC1,.,1.5%,.,6.1%
O=C(CSc1ccc(Cl)cc1)NC(=O)NC1CCCC1,.,?,.,0.0%
O=C(Nc1ccc(Br)c(C(F)(F)F)c1)c1ccccc1,20.7,1.6%,45.8*,-23.8%
CC(=O)N1CCCc2cc(S(=O)(=O)N(C)CC(=O)Nc3ccc(C(C)C)cc3)ccc21,.,6.1%,.,-17.6%
Cc1cc(=O)oc2ccc(OCC(=O)N3CCC(C)CC3)cc12,26.0,17.8µM*,16.3,1.3%
CC1(C(=O)O)COC(c2ccc(Cl)cc2)OC1 (stereo not given),-4.1,7.4%,-1.4,-10.9%
CCCSc1oc(-c2ccco2)nc1S(=O)(=O)c1ccccc1,8.8,56.2µM*,8.6,.
CC(=O)Nc1ccc(NC2=CC(=O)c3ccccc3C2=O)cc1,110.8*,-8.8%,54.9*,-0.7%
CCOC(=O)N1CCC(NC(=O)c2ccc3c(c2)N(Cc2ccc(F)cc2)C(=O)c2ccccc2S3(=O)=O)CC1,.,-7.3%,.,-3.1%
COc1ccc(N2CCN(C(=O)c3ccc4c(c3)N(Cc3ccc(F)cc3)C(=O)c3ccccc3S4=O)CC2)cc1 (stereo not given),.,5.4%,.,-10.1%
Cc1cc2c(n1-c1ccc(C(=O)NCCc3ccc(Cl)cc3)cc1)CCC(C)C2 (stereo not given),.,-11.0%,.,-23.5%
SMILES,Shiga toxin inh,Sm TGR inh,Cycloheximide cs,FMDV inh
Cc1ccccc1CS(=O)(=O)c1ncc(Cl)c(C(=O)Nc2nnc(C(C)C)s2)n1,.,20µM*,.,20µM*
Cc1cccc(C(=O)NCC(=O)OCc2cc(=O)n3nc(C4CC4)sc3n2)c1,.,2.7%,.,-12.2%
COc1ccccc1S(=O)(=O)Cc1ccc(C(=O)N2CCN(c3ccccc3)CC2)o1,-10.7,0.0%,-1.5,?
CC(=O)Nc1ccc2oc(-c3ccccc3)nc2c1,93.0*,0.3%,40.8*,43.1%
CC(=O)OCC(=O)c1ccc2ccn(C(C)=O)c2c1,31.8,4.8%,25.1*,6.8%
CCCN1C(=O)/C(=C/c2ccc(N3CCCC3)c(C)c2)NC1=S,50.2*,-0.8%,18.9*,-10.6%
O=C(NCC1CCCO1)C(=O)c1c[nH]c2ccccc12 (stereo not given),162.2*,4.7%,27.4*,42.5%
Cc1nn(-c2ccccc2)c(NC(=O)NS(=O)(=O)c2ccc(Cl)cc2)c1C#N,-3.6,.,-8.0,.
O=C(CN(c1cccc(Br)c1)S(=O)(=O)c1ccccc1)N1CCc2ccccc2C1,.,1.9%,.,11.9%
CCC1(c2ccc(Cl)cc2)NC(=S)N(c2ccc(C)cc2)N1 (stereo not given),90.5*,-19.1%,68.0*,37.9%
CCn1c(SCC(=O)c2ccc(O)c(O)c2)nnc1-c1ccccc1,60.6,-28.2%,33.5*,36.9%
Cc1ccc(N(CC(=O)Nc2ccc(Br)c(C)c2)S(=O)(=O)c2cccs2)cc1,.,8.5%,.,-18.0%
CCCC(=O)Nc1ccc(NC(=S)NC(=O)c2cccs2)cc1,51.1*,.,22.0,-2.2%
COC(=O)[C@H](CCCN=C(N)N)NC(=O)CCCc1c(-c2ccccc2)[nH]c2c(F)cc(F)cc12,1.5,.,-2.1,-17.3%
O=C1CCCN1c1cccc(Br)c1,14.9,1.3%,0.6,19.8%

# Assay outcomes deposited in PubChem BioAssay by National Center for Advancing Translational Sciences (NCATS).
